Screens: PubChem, National Center for Advancing Translational Sciences (NCATS)
An excerpt weighted towards active compounds, which were near 12% of everything screened.
JMJD2A Tudor inh – blocks the human JMJD2A Tudor domain; O75164; AlphaScreen JMJD2A-Tudor / H3K4me3 peptide binding; Potency, µM (doses to about 114 µM), for inactives: at the highest dose activity change, negative = inhibition, usual class: inhibitors; hit rate 4.4% among 390,000; AID 504339; also: % is scaled to controls: 0 for no effect and ±100 for the full control effect; nearly all actives have a fitted effect of over 50% in size
HP1b binding inh – inhibitors of HP1-beta chromodomain binding to methylated histone tails. P83916. AlphaScreen HP1-beta / biotin-H3K9me3 peptide binding. Potency, µM (top dose mostly 114 µM), for inactives: at the top dose activity change, negative = inhibition, usual class: inhibitors. hit rate 0.56% among 390,000. AID 540317; also: nearly all actives have a fitted effect of over 70% in size
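HP1-beta protein (50 nM final) preincubated 30 min at room temperature with biotinylated H3(1-18)K9me3 peptide (50 nM) in PBS pH 7.4, 0.01% Tween-20, then compound added for 30 min. AlphaScreen streptavidin donor/nickel chelate acceptor beads (10 ug/mL final), 30 min dark, luminescence read.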
TDP1 inh – inhibitors of human tyrosyl-DNA phosphodiesterase TDP1; AID 485290; recombinant TDP1, AlphaScreen DNA substrate cleavage; Potency, µM (series often up to 130 µM), inactives show top-dose activity change, negative = inhibition, usual class: inhibitors; Q9NUW8; hit rate 0.28% among 350,000; also: % is scaled to controls: 0 for no effect and ±100 for the full control effect; nearly all actives have a fitted effect of over 40% in size
Target sequence (Q9NUW8 whole entry, looked up): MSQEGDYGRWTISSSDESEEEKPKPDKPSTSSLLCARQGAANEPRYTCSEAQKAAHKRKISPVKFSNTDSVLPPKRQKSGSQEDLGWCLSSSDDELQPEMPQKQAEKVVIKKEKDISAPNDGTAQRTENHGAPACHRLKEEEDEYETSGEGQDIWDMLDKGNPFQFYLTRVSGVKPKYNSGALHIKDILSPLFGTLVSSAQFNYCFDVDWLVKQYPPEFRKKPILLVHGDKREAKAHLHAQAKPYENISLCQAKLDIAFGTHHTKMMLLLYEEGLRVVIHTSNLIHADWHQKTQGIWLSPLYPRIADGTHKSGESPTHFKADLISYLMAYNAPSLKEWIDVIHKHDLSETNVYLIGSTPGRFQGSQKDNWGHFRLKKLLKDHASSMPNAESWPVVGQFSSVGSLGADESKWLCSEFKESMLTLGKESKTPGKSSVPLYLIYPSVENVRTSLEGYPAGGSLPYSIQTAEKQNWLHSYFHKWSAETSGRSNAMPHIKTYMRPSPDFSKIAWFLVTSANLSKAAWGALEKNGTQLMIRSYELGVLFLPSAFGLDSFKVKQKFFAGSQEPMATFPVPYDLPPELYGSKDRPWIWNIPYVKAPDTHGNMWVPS
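Steps: enzyme plus compound, 15 min RT; add biotin/phosphotyrosine-FITC oligonucleotide (15 nM final), react 5 min; add donor/acceptor beads (10 ug/ml final), 10 min; read AlphaScreen. Tdp1 at 1 nM final.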
Sfp inh – blocks B. subtilis Sfp PPTase activity; Potency, µM, inactives show largest response in the series, negative = inhibition, usual class: inhibitors; AID 1490; Q9F4F7; hit rate 3.5% among 310,000; Biochemical Sfp PPTase activity, qHTS;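 also: the enzyme is Sfp with the accession as filed and its product quenches rhodamine fluorescence; 0% = enzyme reaction without inhibitor and -100% = no enzyme wells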
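After 15 min at room temperature with compound, 15 nM Sfp received 5 uM rhodamine-CoA plus 12.5 uM BHQ-2-ybbR (50 mM Hepes pH 7.6, 10 mM MgCl2). Rate came from the fluorescence difference over 30 min, ex 525/em 598 nm.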
BAZ2B block – blocks human BAZ2B; Q9UIF8; AlphaScreen BAZ2B-H3K14Ac peptide displacement; Potency, µM (titrated, usually from 114 µM), for the others: at the top dose activity change, negative = inhibition, most hits filed as inhibitors; hit rate 4.4% among 360,000; AID 504333; also: % is scaled to controls: 0 for no effect and ±100 for the full control effect; nearly all actives have a fitted effect of over 60% in size
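AlphaScreen luminescence quantifies BAZ2B engagement of H3K14Ac peptide; the protein and biotinylated peptide are both at 50 nM final, buffer PBS pH 7.4 with 0.01% Tween-20, all steps at room temperature.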
G9a block – inhibitors of human histone lysine methyltransferase G9a; Q96KQ7; G9a H3K9 monomethylation, AlphaScreen, 2 h; Potency, µM (titrated, usually from 102 µM), inactives show top-dose activity, negative = inhibition, most hits filed as inhibitors; hit rate 8.8% among 350,000; AID 504332; also: % is scaled to controls: 0 for no effect and ±100 for the full control effect; nearly all actives have a fitted effect of over 75% in size
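Compounds were preincubated with 20 nM G9a for 15 min, after which biotinylated H3K9 peptide (500 nM) and SAM (20 uM) started a 2 h room-temperature reaction. Monomethylated product was quantified by antibody-based AlphaScreen chemiluminescence.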
Starred values were filed as active, the others as inactive; ? = inconclusive; nt = no result shown; ! = a repeat was not active; [ ] = another dose, or the depositor's remark. Calls follow the shape of the dose curve; as a rule, active = well fitted curve in the direction sought with a large enough effect; inconclusive = small, poorly fitted or top-dose-only effect, or another doubt; inactive = no such curve, though single readings can be large; an effect the other way counts as inactive or inconclusive. Potency is read from the fitted curve at half-maximal effect.

SMILES | JMJD2A Tudor inh | HP1b binding inh | TDP1 inh | Sfp inh | BAZ2B block | G9a block
CCOC(=O)N1CCN(c2c(NCCN(C)Cc3ccccc3)c(=O)c2=O)CC1 | -7% | 37% | -3% | 7% | -3% | 56µM*
O=S(=O)(c1cccc(C(F)(F)F)c1)N1CCN(c2nc(-c3ccccc3)nc3ccccc23)CC1 | -10% | 25% | 1% | nt | nt | nt
O=C(COc1ccc2ccccc2c1)N/N=C/c1ccccn1 | ? | ? | 6% | ? | 9% | 17%[0.501 µM]
CC(C)c1ccc(C(=O)NNC(=O)c2n[nH]c(=O)c3ccccc23)cc1 | -15% | 27% | 1% | nt | 8% | 5µM*
Cc1cccc(CCN(CC(=O)NCc2ccc(F)cc2)C(=O)c2csnn2)c1 | -5% | 25% | 0% | -1% | -14% | -1%
COc1cccc(N/C(=N/C(=S)Nc2ccc(C)cc2C)Nc2nc(C)cc(C)n2)c1 | -8% | 32% | 4% | ? | -18% | nt
Cc1ccc(-c2cnn(-c3ccccc3)c2N)cc1 | -23% | 21% | nt | 14% | 0% | 4%
COCC(C)n1c(C)cc(C(=O)CSc2ccc(NC(C)=O)cc2)c1C (stereo unspecified) | 3% | ? | 1% | -3% | -30% | 2%[12.7 µM]
c1ccc(-c2nccc(-c3ccco3)n2)nc1 | ? | 32% | -3% | 7% | 32µM* | ?
CC(C)(C)c1ccc(C(=O)Nc2ccc(N3CCOCC3)cc2)cc1 | -25% | -3% | 8% | -3% | -9% | -13%[12.7 µM]
COc1ccc(OC)c(Nc2nc(NCCCN(C)C)nc(N)c2[N+](=O)[O-])c1 | 35µM* | -21% | 3% | -11% | 32µM* | 45µM*
O=C(CCNS(=O)(=O)c1ccc2c(c1)CCN2C(=O)C1CC1)N1CCN(c2ccc(F)cc2)CC1 | 45µM* | 5%[57 µM] | 2% | nt | -8% | 6%[59 µM]
Cc1nnc(SCC(=O)Nc2ccc(N3CCOCC3)cc2)o1 | -26% | 17% | -3% | 5% | 12% | 50µM*
CCCCSCc1[nH]c(=O)[nH]c1C(=O)CCCCC(=O)OCC | -14% | 35% | 5% | -1% | ? | ?
OCCN1CCN(C(=S)c2ccc(Br)cc2)CC1 | -10% | 0% | 0% | 32µM* | -2% | 22µM*
COc1ccc(NC(=O)CS(=O)(=O)Cc2ccccc2)c([N+](=O)[O-])c1 | -8% | 11% | 2% | 13% | -6% | nt
Cn1c(Oc2ccc(Cl)cc2)nc2c1c(=O)n(Cc1ccc(F)cc1)c(=O)n2C | 6% | 50% | nt | nt | 0% | 5%[59 µM]
O=C(CCC1CCCN(C(=O)c2ccc3c(c2)OCO3)C1)N1CCN(c2ccccn2)CC1 (stereo unspecified) | -11% | 34% | 3% | -5% | -8% | nt
N#Cc1nc(-c2ccco2)oc1N1CCN(c2ccccc2)CC1 | ? | ? | 12% | -7% | 13µM* | ?
O=c1oc2cc([N+](=O)[O-])ccc2nc1/C=C(O)/C=C/c1ccccc1 | nt | nt | 0% | 50µM* | 50µM* | 35µM*
COc1ccc(/C=C/C(=O)c2cc(F)ccc2OC(=O)c2ccccc2)cc1OC | -20% | 8% | nt | nt | nt | nt
CC(=O)Nc1scc(-c2ccccc2)[n+]1-c1ccc(C)cc1 | -13% | 31% | 2% | -24% | ? | 50µM*
O=C(NC1CCCC1)O[C@@H]1C(=O)c2cc(Br)ccc2O[C@H]1c1ccc2c(c1)OCO2 | nt | nt | 8% | -13% | nt | nt
Nc1ccc(N2CCOCC2)c(S(=O)(=O)Nc2cc(Cl)ccc2Cl)c1 | ? | 2% | 8% | 9% | -35% | 35µM*
CC(Cc1nnc(SCC(=O)O)n1N)c1ccccc1 (stereo unspecified) | ? | -15% | nt | 4% | -20% | -10%[12.7 µM]
SMILES | JMJD2A Tudor inh | HP1b binding inh | TDP1 inh | Sfp inh | BAZ2B block | G9a block
Cc1ccc(NC(=O)CSc2nc(-c3cccs3)nc3cc(=O)[nH]n23)cc1C | 79µM* | -21% | nt | nt | 50µM* | 25%[12.7 µM]
Cc1ccc(-c2n[nH]c(=S)n2/N=C/c2ccncc2)cc1 | ? | -16% | 8% | -18% | -12% | 1.6µM*
COc1ccc(N2CCN(C(=O)C(Cc3ccccc3)n3cccc3)CC2)cc1 (stereo unspecified) | 56µM* | ? | 9% | 12% | 28µM* | 40µM*
Cc1ccc([C@@H]2C[C@H]3CN(Cc4cccc(Cl)c4)C(=O)[C@]34CCCN24)o1 | -8% | 17%[57 µM] | 1% | -13% | ? | ?
O=C(C(Cc1ccccc1)n1cccc1)N1CCN(Cc2ccccc2)CC1 (stereo unspecified) | ? | 1% | 9% | 3% | 50µM* | 32µM*
CC1(C)Cc2noc(N)c2C(C)(C)N1O | 32µM* | 17% | 2% | ? | -7% | ?
CN(C)c1nc(C=C(C#N)C#N)c(Cl)n1-c1ccc(F)cc1 | -18% | 16% | 0% | 8% | -22% | ?
N[C@H]1CCN(O)C1=O | nt | nt | 19% | -17% | nt | nt
Cc1ccc(N2C(=O)CC(Sc3ccccc3C(=O)O)C2=O)cc1C (stereo unspecified) | -9%[11.4 µM] | 2% | 2% | 50µM* | -32% | 1.6µM*
CN(C(=O)Cn1cc(S(=O)(=O)N2CCN(c3ccccc3F)CC2)c2ccccc2c1=O)c1ccc(Cl)cc1 | -11% | 20% | 2%[12.3 µM] | nt | -13% | -5%[59 µM]
COc1ccc(S(=O)(=O)N2CCCCCC2)cc1C(=O)NCCOc1ccc(C)cc1 | -5% | 27% | 2% | nt | 6% | -1%
CC(C)NCC(O)c1ccc(O)c(O)c1 (stereo unspecified) | -7% | 11% | -9%[56.1 µM] | -24% | -27% | 14µM*!
CCCCOC(=O)C1=C(C)NC(=O)NC1c1ccccc1 (stereo unspecified) | -3% | 39% | nt | 13% | 0% | 28%
Cc1ccc(-c2nn(-c3cc(Cl)ccc3[N+](=O)[O-])c(=O)c3ccccc23)cc1C | ? | ? | 10% | -16% | 45µM* | -5%[0.501 µM]
C=C(C)Cn1c(SCC(=O)c2ccc(OC)cc2)nc2sc3c(c2c1=O)CCCC3 | -14% | -7% | nt | nt | -11% | -21%[59 µM]
CCN(C(=O)Cn1c(C(=O)OC)cc2sccc21)c1cccc(C)c1 | -18% | 17% | 1% | nt | -3% | -2%[59 µM]
COc1ccc(CNc2oc(COc3ccc(Cl)cc3)nc2C#N)cc1 | ? | ? | 4% | 18% | ? | ?
Cc1cccc(C(CC(=O)NCCc2ccccc2)c2ccccc2)c1O (stereo unspecified) | -2% | 55% | -3% | 79µM* | -2% | 3%
CC(=O)c1ccc(NC(=O)c2noc3c2CCC3)cc1 | -15%[11.4 µM] | ? | 25µM* | -5% | 56µM* | 40µM*
CCc1ccc(/C=C2\SC(=S)N(CCC(=O)NC3=NCCS3)C2=O)cc1 | nt | nt | 0% | -4% | -2% | -32%
O=C(NC1CCCCC1)C(c1ccccn1)N(C(=O)c1csnn1)c1ccccc1 (stereo unspecified) | -11% | 2% | 3%[0.0935 µM] | 14% | 1% | 51%
